Results on 36 compounds are retold here after ChEMBL document CHEMBL3433997, “St. Jude Leishmania screening dataset” (2016).

What all share (format): functional
Experiment [1] addresses Solute carrier family 2, facilitated glucose transporter member 1 (Homo sapiens) (UniProt P11166). The experiment is described as follows: ST_JUDE_LEISH: Cytotoxicity at 2uM final concentration against transgenic Leishmania Mexicana promastigotes LmGLUT1 that are glucose transport deficient and complemented with the human glucose transporter GLUT1. Activity is measured by DNA content using SYBR green in vitro.

The target of experiment [2] is Hexose transporter 1 (Plasmodium falciparum) (UniProt O97467). The experiment is described as follows: ST_JUDE_LEISH: Cytotoxicity at 2uM final concentration against transgenic Leishmania Mexicana promastigotes LmPfHT that are glucose transport deficient and complemented with the Plasmodium falciparum hexose transporter. Activity is measured by DNA content using SYBR green in vitro.

For experiment [3], the target named is Glucose transporter (Leishmania mexicana) (UniProt O61059). The experiment can be described thus: ST_JUDE_LEISH: Cytotoxicity at 2uM final concentration against transgenic Leishmania Mexicana promastigotes LmGT2 that are glucose transport deficient and complemented with the L. Mexicana glucose transporter 2. Activity is measured by DNA content using SYBR green in vitro.

Chain of Solute carrier family 2, facilitated glucose transporter member 1 (Homo sapiens) (P11166 whole entry): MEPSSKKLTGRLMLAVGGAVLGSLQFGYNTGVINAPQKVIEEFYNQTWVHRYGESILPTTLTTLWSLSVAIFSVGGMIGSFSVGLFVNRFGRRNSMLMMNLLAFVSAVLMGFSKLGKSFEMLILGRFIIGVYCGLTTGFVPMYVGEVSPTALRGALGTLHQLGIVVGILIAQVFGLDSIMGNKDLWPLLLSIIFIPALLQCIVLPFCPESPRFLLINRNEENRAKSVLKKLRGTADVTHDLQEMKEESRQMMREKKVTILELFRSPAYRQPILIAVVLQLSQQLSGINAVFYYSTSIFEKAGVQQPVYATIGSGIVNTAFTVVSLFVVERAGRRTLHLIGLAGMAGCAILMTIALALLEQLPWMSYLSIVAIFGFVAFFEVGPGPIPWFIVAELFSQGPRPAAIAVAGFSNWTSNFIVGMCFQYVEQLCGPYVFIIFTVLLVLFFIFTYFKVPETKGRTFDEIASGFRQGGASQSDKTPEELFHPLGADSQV

`CC(C)(C)C(C)(C)Cc1ccc(O)c(CN2CCN(c3ccccc3)CC2)c1`: the inhibition (usually the drop in the measured response relative to a control, in per cent) is 0.82% in experiment [1], -0.41% in experiment [2] and -0.38% in experiment [3].
Taken in the same sequence, the figures for `Cc1ccc(S(=O)(=O)N2CCN(C(=O)c3cc(-c4cccs4)n[nH]3)CC2)c(C)c1` were 2.83%, 2.34% and -0.33%.
Consider `Cc1cc(N/N=C/c2cccc([N+](=O)[O-])c2)c2ccccc2n1`, for which the inhibition in experiment [1] worked out at 1.39%; in experiment [2], 1.27%; in experiment [3], 4.98%.
Taken in the same sequence, the figures for `O=C(C=Cc1cccs1)N(CCCn1ccnc1)c1nc2ccc(F)cc2s1` were 4.66%, 4.09% and 2.51%.
Taken in the same sequence, the figures for `CC1=C(C(=O)Nc2cc3cn[nH]c3cc2F)C(c2cccc(O)c2F)CC(=O)N1` (stereo not drawn) were -2.25%, -3.23% and 0.72%.
Taken in the same sequence, the figures for `CN1CCCN(Cc2cccc(-c3ccc(NC(=O)c4ccc(Cl)cc4)cc3)c2)CC1` were 55.2%, 50.2% and 21.9%.
With `COc1ccc(Nc2nccc(NCC(O)c3ccc(C(F)(F)F)cc3)n2)cc1` (stereo not drawn), the inhibition in experiment [1] is 2.9%; in experiment [2] it was 5.27%; in experiment [3], 2.61%.
The corresponding values for `Cc1cccc2nc(-c3ccc(-c4ccc(CN5CCCCC5CO)cc4)cc3)[nH]c12` (stereo not drawn) are 27.8%, 31.6% and 19.5%.
For `CCN(CC)CCCC(C)Nc1c2cc(OC)ccc2nc2cc(Cl)c([N+](=O)[O-])cc12` (stereo not drawn), the inhibition was found to be 1.29% in experiment [1], 0.73% in experiment [2] and 0.82% in experiment [3].
Taken in the same sequence, the figures for `COc1cc(OC)cc(C(=O)Nc2ccc(Nc3nc(C)cc(N(C)C)n3)cc2)c1` were 6.01%, 12.8% and 6.54%.
Taken in the same sequence, the figures for `CC(C)(C)OC(=O)N1CCN(c2ccccc2NC(=O)c2cccc(C(F)(F)F)c2Oc2ccc(F)cc2)CC1` were -1.41%, 0.7% and 0.52%.
Taken in the same sequence, the figures for `O=C(Nc1ccc2c(c1)CN(Cc1ccc(N3CCCC3)o1)CCC2)c1ccoc1` were 19.8%, 12.8% and 2.73%.
Regarding `O=C(NCc1cccc(F)c1)Nc1ccc(-c2ccc(-c3nc4cc(C(F)(F)F)ccc4[nH]3)cc2)cc1`, the inhibition in experiment [1] was 0.8%; in experiment [2], -0.45%; in experiment [3], 1.77%.
Taken in the same sequence, the figures for `COc1ccc(-c2cnc3ccc(NCc4ccc(F)cc4)nn23)cc1OC` were 4.06%, 4.1% and 1.96%.
The corresponding values for `O=C(C=Cc1ccc(Cl)c(Cl)c1)NCCCCCN1CCC(CCNC(=O)c2sc3ccccc3c2Cl)CC1` are 11.5%, 9.43% and 8.75%.
Taken in the same sequence, the figures for `Cc1ccc(NC(=O)NC2CCN(c3ccnc4cc(Cl)ccc34)CC2)cc1` were 9.02%, 7.47% and 8.65%.
On to `Cc1cnccc1/C=C/c1cccc(OCCN2CCc3ccc(S(C)(=O)=O)cc3CC2)c1`, for which the inhibition is 1.95% in experiment [1], 2.77% in experiment [2] and 1.68% in experiment [3].
The corresponding values for `CSc1nc2cc3c(cc2n1C(=O)c1ccc(C)cc1)OCCO3` are 6.31%, 4.48% and 2.89%.
The corresponding values for `Cc1ccc(NC(=O)c2ccc3ncccc3c2)cc1OC1CCN(Cc2ccc(F)cc2)C1` (stereo not drawn) are 1.19%, 0.73% and 1.26%.
The corresponding values for `CCCc1ccc(S(=O)(=O)NC2CCN(C(=O)Nc3ccc(I)cc3)CC2)cc1` are 5.43%, 5.51% and 5.03%.
As for `Cc1cccc2nc(-c3ccc(-c4ccc(NC(=O)Nc5ccc(Cl)cc5)cc4)s3)[nH]c12`, the inhibition in experiment [1] was 1.01%; in experiment [2] it was 1.2%; in experiment [3] it was 0.32%.
Consider `O=C(Nc1cccc(Oc2ccccc2)c1)N[C@H]1CCN(Cc2ccc(OCCCN3CCCCC3)cc2)C1`, for which the inhibition in experiment [1] was 3.58%; in experiment [2], 5.18%; in experiment [3], 6.98%.
Taken in the same sequence, the figures for `COCCN1CCC(CNCC(C)(C)c2nc(-c3ccc(Cl)c(O)c3)c(-c3ccncc3)[nH]2)CC1` were 7.22%, 7.6% and 7.7%.
The corresponding values for `CNC(=O)CSc1nnc(-c2ccc(C)cc2)c(-c2ccc(C)cc2)n1` are 2.46%, 2.74% and 1.88%.
The corresponding values for `Cc1noc(C)c1-c1ccc2c(Nc3ccc(C#N)cc3)c(C(N)=O)cnc2c1` are 4.95%, 4.62% and 5%.
For the compound `O=C(Nc1cccc(-c2nn3ncccc3c2-c2ccnc(Nc3ccccc3)n2)c1)c1c(F)cccc1F`, the inhibition worked out at 3.26% in experiment [1], 11% in experiment [2] and 2.04% in experiment [3].
The corresponding values for `O=C(Nc1cccc(C(F)(F)F)c1)c1cccc(S(=O)(=O)NCC2CCCN(CC3CCCCC3)C2)c1` (stereo not drawn) are -0.44%, 0.12% and -2.09%.
Taken in the same sequence, the figures for `Cc1ccc(C(=O)Nc2ccc(Nc3ccnc4cc(-c5ccncc5)ccc34)cc2O)cc1` were -0.09%, -0.05% and 1.37%.
The corresponding values for `CCCCCCOc1ccc(C(=O)NCCCC2CCN(CCCCCNC(=O)C=Cc3ccc(Cl)c(Cl)c3)CC2)cc1` are 2.75%, 4.46% and 3.91%.
Regarding `Clc1ncnc2scc(-c3ccc(Br)cc3)c12`, the inhibition in experiment [1] worked out at 7.74%; in experiment [2], 6.35%; in experiment [3], 3.52%.
The corresponding values for `CC(=O)N[C@@H]1c2cc(C(C)=O)ccc2OC(C)(C)[C@@H]1O` are -0.93%, -0.7% and -0.73%.
Taken in the same sequence, the figures for `Nc1nc2c(c(=O)[nH]1)CN(S(=O)(=O)c1ccc(C(=O)N[C@@H](CCC(=O)O)C(=O)O)cc1)CC2` were -3.01%, -2.13% and -1.12%.
`Cc1cccc2c3c([nH]c12)C1(CCN(Cc2ccccc2)CC1)NC(C(=O)NCc1ccccc1)C3` (stereo not drawn): the results for the inhibition in experiment [1], in experiment [2] and in experiment [3] were 0.05%, -0.76% and 0.87%, respectively.
The corresponding values for `COc1ccc(CCn2c(=N)c(C(=O)NC3CCCC3)cc3c(=O)n4ccccc4nc32)cc1` are 7.26%, 9.43% and 5.98%.
Taken in the same sequence, the figures for `COc1ccc2c(=NN=CC=Cc3ccccc3)cc(C)[nH]c2c1` were 0.78%, 4.29% and 3.21%.
The corresponding values for `N=C1c2ccccc2CN1CC(=O)c1ccc(Cl)c(Cl)c1` are 0.66%, 2.37% and 2.53%.
